Results: PubChem BioAssay (EPA / NIEHS)
Active and inactive are the calls of the source. The calls were made as follows: active = hit-call score of the fitted dose curve at least 0.9, where 1 is the maximum; inactive = score below 0.9.

Columns and labels:
[1] = ATG_CRE_CIS: Attagene CIS-FACTORIAL HepG2 Assay for human cAMP Responsive Element (CRE) binding protein 3 (AID 2282926); settings: HepG2 CRE cis-reporter, Attagene multiplexed mRNA; actives raise or lower the signal
Procedure, shortened: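 Multiplexed transcription-unit reporters transfected into HepG2; 24 h dosing; RT-PCR/capillary electrophoresis fluorescence read-out; bidirectional fit vs DMSO.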

[2] = target: CCAAT/enhancer-binding protein beta (Homo sapiens) (UniProt P17676); experiment: ATG_C_EBP_CIS: Attagene CIS-FACTORIAL HepG2 Assay for human CCAAT/Enhancer Binding Protein (C/EBP) beta (AID 2282927); settings: HepG2 Attagene cis-factorial transcription factor reporter; actives raise or lower the signal
CCAAT/enhancer-binding protein beta (Homo sapiens), sequence (P17676 whole entry, looked up, the tested form may be a part): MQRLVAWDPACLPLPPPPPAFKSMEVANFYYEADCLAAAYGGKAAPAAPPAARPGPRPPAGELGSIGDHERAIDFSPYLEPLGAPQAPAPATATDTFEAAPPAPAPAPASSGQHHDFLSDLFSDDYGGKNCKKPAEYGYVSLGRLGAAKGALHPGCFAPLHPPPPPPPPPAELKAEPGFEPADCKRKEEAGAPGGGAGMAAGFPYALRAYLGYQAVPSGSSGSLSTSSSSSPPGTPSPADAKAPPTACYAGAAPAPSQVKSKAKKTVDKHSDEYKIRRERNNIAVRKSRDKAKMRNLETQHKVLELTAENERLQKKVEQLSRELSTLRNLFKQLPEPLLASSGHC
Procedure, shortened: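 Endogenous C/EBPb-driven reporter transcripts measured in transfected human HepG2 cells at 24 h via RT-PCR and capillary electrophoresis of labelled fragments. Activity fitted in both directions relative to DMSO baseline.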

[3] = ATG_CMV_CIS: Attagene CIS-FACTORIAL HepG2 Assay for human CMV (Internal Marker) (AID 2282928); settings: HepG2 CMV promoter reporter, transcription factor profiling; actives raise or lower the signal;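 also: endpoint acts as a background internal control marker rather than a target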
Procedure, shortened: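 HepG2 cells transiently transfected with multiple cis-regulated reporter units; 24 h compound exposure. Reporter mRNA quantified by RT-PCR, 6-FAM primer-extension labeling, HpaI digestion and capillary electrophoresis; bidirectional fitting against DMSO baseline.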

[4] = ATG_DR4_LXR_CIS: Attagene CIS-FACTORIAL HepG2 Assay for human Liver X Receptor (LXR), DR4 submotif (AID 2282929); settings: HepG2 Attagene DR4 cis-reporter, mRNA transcription; actives raise or lower the signal
Procedure, shortened: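 DR4 cis-reporter in HepG2, 24 h exposure. Detection: RT-PCR, 6-FAM labelling, CE fragment analysis. Endpoint fitted bidirectionally, DMSO = baseline.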

[5] = target: Aryl hydrocarbon receptor (Homo sapiens) (UniProt P35869); experiment: ATG_Ahr_CIS: Attagene CIS-FACTORIAL HepG2 Assay for human Aryl Hydrocarbon Receptor (Ahr) (AID 2282930); settings: HepG2 AhR cis-factorial reporter transcription; actives raise or lower the signal
Aryl hydrocarbon receptor (Homo sapiens), sequence (P35869 whole entry, looked up): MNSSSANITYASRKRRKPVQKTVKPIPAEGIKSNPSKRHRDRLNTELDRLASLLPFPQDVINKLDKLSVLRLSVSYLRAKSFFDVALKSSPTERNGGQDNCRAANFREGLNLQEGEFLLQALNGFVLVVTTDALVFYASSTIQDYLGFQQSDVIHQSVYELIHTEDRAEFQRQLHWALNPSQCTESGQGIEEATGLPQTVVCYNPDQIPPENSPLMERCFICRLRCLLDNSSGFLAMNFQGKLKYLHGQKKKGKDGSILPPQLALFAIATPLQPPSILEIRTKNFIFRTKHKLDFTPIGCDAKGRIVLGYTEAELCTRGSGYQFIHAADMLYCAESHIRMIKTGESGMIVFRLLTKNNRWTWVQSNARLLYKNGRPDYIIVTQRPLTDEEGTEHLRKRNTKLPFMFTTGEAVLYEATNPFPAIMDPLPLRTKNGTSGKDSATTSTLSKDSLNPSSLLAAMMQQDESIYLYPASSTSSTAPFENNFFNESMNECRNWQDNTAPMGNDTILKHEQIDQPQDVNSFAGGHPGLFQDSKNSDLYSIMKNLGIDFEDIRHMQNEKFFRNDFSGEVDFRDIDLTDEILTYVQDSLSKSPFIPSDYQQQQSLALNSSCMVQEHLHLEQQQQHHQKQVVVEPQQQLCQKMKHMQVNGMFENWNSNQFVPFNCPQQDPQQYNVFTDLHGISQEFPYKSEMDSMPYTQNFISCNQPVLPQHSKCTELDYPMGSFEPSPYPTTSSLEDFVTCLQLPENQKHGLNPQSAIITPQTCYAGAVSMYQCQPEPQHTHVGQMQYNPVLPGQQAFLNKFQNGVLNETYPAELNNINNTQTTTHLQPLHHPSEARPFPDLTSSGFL
Procedure, shortened: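 Reporter mRNA levels, quantified by RT-PCR and fluorescent capillary electrophoresis, reflect endogenous AhR transcriptional activity in HepG2 cells carrying transfected cis-promoter reporter constructs. Readout at 24 h post-dose; gain or loss fitted against DMSO baseline.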

[6] = ATG_AP_1_CIS: Attagene CIS-FACTORIAL HepG2 Assay for human Activator Protein 1 (AP-1) (AID 2282931); settings: HepG2 Attagene cis-factorial AP-1 reporter mRNA; actives raise or lower the signal
Procedure, shortened: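 Cis-regulated reporter units transiently expressed in HepG2 report endogenous transcription-factor activity. Signal: reporter mRNA at 24 h, via RT-PCR and fluorescent capillary electrophoresis. Endpoint derived by bidirectional fitting, DMSO as negative control.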

[7] = ATG_AP_2_CIS: Attagene CIS-FACTORIAL HepG2 Assay for human Activator Protein 2 (AP-2) (AID 2282932); settings: HepG2 AP-2 cis-reporter, Attagene transcription factor profiling; actives raise or lower the signal
Procedure, shortened: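 Step one: transient transfection of HepG2 with reporter transcription units. Step two: 24 h chemical exposure. Step three: RNA extraction, RT-PCR, labelled fragment analysis by capillary electrophoresis; DMSO serves as baseline.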

[8] = ATG_BRE_CIS: Attagene CIS-FACTORIAL HepG2 Assay for human Bone Morphogenetic Protein (BMP) Response Element (BRE) (AID 2282933); settings: HepG2 BMP response element reporter, Attagene transcription factor profiling; actives raise or lower the signal
Procedure, shortened: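 Gain- or loss-of-signal was derived by bidirectional fitting against DMSO controls. The signal came from reporter mRNA, measured by RT-PCR and capillary electrophoresis, in HepG2 cells transiently carrying multiple reporter units and dosed for 24 h.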

[9] = target: Transcription factor E2F1 (Homo sapiens) (UniProt Q01094); experiment: ATG_E2F_CIS: Attagene CIS-FACTORIAL HepG2 Assay for human E2F Transcription Factor 1 (AID 2282935); settings: HepG2 Attagene cis-reporter, E2F reporter RNA transcripts; actives raise or lower the signal
Transcription factor E2F1 (Homo sapiens), sequence (Q01094 whole entry, looked up): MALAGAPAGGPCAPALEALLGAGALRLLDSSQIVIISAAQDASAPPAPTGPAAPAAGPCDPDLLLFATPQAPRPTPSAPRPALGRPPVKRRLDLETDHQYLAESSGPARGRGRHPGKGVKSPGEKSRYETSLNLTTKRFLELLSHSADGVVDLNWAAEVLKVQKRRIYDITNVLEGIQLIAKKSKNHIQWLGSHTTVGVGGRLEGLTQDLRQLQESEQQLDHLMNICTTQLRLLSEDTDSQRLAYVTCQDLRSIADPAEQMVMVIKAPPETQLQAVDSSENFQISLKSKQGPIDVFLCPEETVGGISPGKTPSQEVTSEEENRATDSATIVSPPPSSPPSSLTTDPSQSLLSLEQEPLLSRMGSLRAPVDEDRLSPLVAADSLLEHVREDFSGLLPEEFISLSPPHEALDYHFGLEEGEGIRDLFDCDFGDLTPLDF
Procedure, shortened: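 Total RNA from 24 h-treated, reporter-transfected HepG2 cells undergoes DNase I treatment, oligo(dT) reverse transcription, PCR and 6-FAM primer extension before capillary electrophoresis.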

[10] = ATG_E_Box_CIS: Attagene CIS-FACTORIAL HepG2 Assay for human Enhancer Box (E-box) (AID 2282936); settings: HepG2 E-box cis-reporter transcription, actives raise or lower the signal
Procedure, shortened: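 DMSO served as negative control and baseline for bidirectional fitting. Human hepatoma HepG2 cells, transiently transfected with cis-reporter constructs, were dosed 24 h; reporter mRNA read by RT-PCR and capillary electrophoresis.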

[11] = ATG_M_61_CIS: Attagene CIS-FACTORIAL HepG2 Assay for M61 Transcription Factor (Internal Marker) (AID 2282937); settings: HepG2 Attagene CIS-FACTORIAL M61 internal marker reporter; actives raise or lower the signal
Procedure, shortened: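 Background-control endpoint: HepG2 cells with cis-regulated reporter constructs, 24 h exposure, reporter mRNA detected via fluorescent primer extension and capillary electrophoresis; values from bidirectional fitting with DMSO baseline.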

[12] = ATG_EGR_CIS: Attagene CIS-FACTORIAL HepG2 Assay for human Early Growth Response 1 (EGR1) (AID 2282938); settings: HepG2 Attagene CIS-FACTORIAL EGR reporter mRNA; actives raise or lower the signal
Procedure, shortened: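 Endpoint derived by bidirectional fitting versus DMSO vehicle. Method: cis-promoter reporter units transfected into HepG2, 24 h dosing, RNA isolation, RT-PCR with 6-FAM primer extension and HpaI digestion, then capillary electrophoresis fluorescence detection.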

[13] = ATG_M_19_CIS: Attagene CIS-FACTORIAL HepG2 Assay for M19 Transcription Factor (Internal Marker) (AID 2282939); settings: HepG2 Attagene CIS-FACTORIAL M19 internal marker reporter; actives raise or lower the signal
Procedure, shortened: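 Following a 24 h exposure, RNA from transfected HepG2 cells was reverse-transcribed, PCR-amplified with reporter-specific primers, end-labelled with 6-FAM and HpaI-digested before capillary separation. Values represent gain or loss versus DMSO.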

[14] = ATG_Ets_CIS: Attagene CIS-FACTORIAL HepG2 Assay for human Erythroblast Transformation Specific (ETS) (AID 2282941); settings: HepG2 ETS cis-reporter transcription, actives raise or lower the signal
Procedure, shortened: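 HepG2 cells transiently transfected with cis-promoter reporter transcription units were dosed for 24 h; reporter mRNA was measured by RT-PCR, 6-FAM primer extension, HpaI digestion and capillary electrophoresis, with bidirectional fitting against DMSO baseline.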

[15] = target: Hepatocyte nuclear factor 3-beta (Homo sapiens) (UniProt Q9Y261); experiment: ATG_FoxA2_CIS: Attagene CIS-FACTORIAL HepG2 Assay for human Forkhead box A2 (FOXA2) (AID 2282942); settings: HepG2 cis-reporter transcription factor activity, 24 h; actives raise or lower the signal
Hepatocyte nuclear factor 3-beta (Homo sapiens), sequence (Q9Y261 whole entry, looked up): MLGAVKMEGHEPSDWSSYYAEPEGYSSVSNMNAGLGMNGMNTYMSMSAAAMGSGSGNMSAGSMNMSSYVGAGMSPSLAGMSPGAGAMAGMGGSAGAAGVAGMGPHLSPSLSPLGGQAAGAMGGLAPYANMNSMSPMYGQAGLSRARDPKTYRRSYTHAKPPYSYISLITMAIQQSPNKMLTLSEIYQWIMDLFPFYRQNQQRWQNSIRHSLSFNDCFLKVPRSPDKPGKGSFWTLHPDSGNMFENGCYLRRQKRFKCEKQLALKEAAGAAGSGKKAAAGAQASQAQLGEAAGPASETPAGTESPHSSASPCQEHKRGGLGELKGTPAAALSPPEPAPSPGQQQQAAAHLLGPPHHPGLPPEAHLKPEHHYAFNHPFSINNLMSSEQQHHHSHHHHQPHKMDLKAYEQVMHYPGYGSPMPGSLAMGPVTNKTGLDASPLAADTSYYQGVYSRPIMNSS
Procedure, shortened: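 Measured: reporter mRNA induction or loss in HepG2 transiently carrying multiple cis-regulated reporter units, 24 h after dosing. Quantified by RT-PCR plus capillary electrophoresis, normalised to DMSO.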

[16] = ATG_FoxO_CIS: Attagene CIS-FACTORIAL HepG2 Assay for human Forkhead box O (FoxO) (AID 2282943); settings: HepG2 Attagene cis-reporter, FoxO element, mRNA; actives raise or lower the signal
Procedure, shortened: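 Endogenous transcription factor activity read from multiplexed cis-promoter reporter transcripts in transiently transfected HepG2, 24 h after dosing. Reporter RNA measured via RT-PCR plus capillary electrophoresis of FAM-labeled products; gain or loss relative to DMSO.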

[17] = ATG_GLI_CIS: Attagene CIS-FACTORIAL HepG2 Assay for human Zinc Finger Protein GLI1 (AID 2282945); settings: HepG2, Attagene cis-factorial reporter mRNA, GLI element; actives raise or lower the signal
Procedure, shortened: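 Bidirectional curve fits relative to DMSO, using reporter mRNA levels from RT-PCR plus capillary electrophoresis. Cells were HepG2 transiently carrying cis-regulated reporter constructs, harvested 24 h after dosing.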

[18] = ATG_GATA_CIS: Attagene CIS-FACTORIAL HepG2 Assay for human GATA Binding Protein (AID 2282944); settings: HepG2 GATA cis-element reporter, Attagene multiplex mRNA; actives raise or lower the signal
Procedure, shortened: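 DMSO serves as negative control and baseline for bidirectional fitting of reporter mRNA changes. HepG2 cells bearing transiently transfected cis-promoter reporters were exposed 24 h; transcripts detected via RT-PCR and capillary electrophoresis.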

[19] = ATG_ERE_CIS: Attagene CIS-FACTORIAL HepG2 Assay for Estrogen Response Element (ERE) (AID 2282940); settings: HepG2 ERE cis-reporter, Attagene RNA transcript; actives raise or lower the signal
Procedure, shortened: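 HepG2, transient cis-reporter units, 24 h exposure. RNA isolated, oligo(dT) RT, reporter-specific PCR, FAM extension, HpaI cut, CE detection. Gain/loss-of-signal vs DMSO.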

[20] = target: Retinoic acid receptor alpha (Homo sapiens) (UniProt P10276); experiment: ATG_DR5_RAR_CIS: Attagene CIS-FACTORIAL HepG2 Assay for human Retinoic Acid Receptor Alpha (RARE), DR5 submotif (AID 2282934); settings: HepG2 Attagene cis-factorial RARE DR5 reporter, mRNA; actives raise or lower the signal
Retinoic acid receptor alpha (Homo sapiens), sequence (P10276 whole entry, looked up): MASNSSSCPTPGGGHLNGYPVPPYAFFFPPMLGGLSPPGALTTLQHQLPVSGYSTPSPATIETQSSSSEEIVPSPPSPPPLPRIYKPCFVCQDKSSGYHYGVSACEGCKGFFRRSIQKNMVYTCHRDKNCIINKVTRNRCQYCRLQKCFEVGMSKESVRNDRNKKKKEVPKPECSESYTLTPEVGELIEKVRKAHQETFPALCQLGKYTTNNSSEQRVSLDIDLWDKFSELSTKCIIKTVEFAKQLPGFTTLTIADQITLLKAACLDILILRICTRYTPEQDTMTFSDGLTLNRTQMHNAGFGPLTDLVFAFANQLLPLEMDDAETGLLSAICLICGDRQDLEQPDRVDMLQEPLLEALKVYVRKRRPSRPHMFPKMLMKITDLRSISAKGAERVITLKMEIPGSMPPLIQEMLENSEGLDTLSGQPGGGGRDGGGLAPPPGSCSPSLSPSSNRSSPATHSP
Procedure, shortened: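 Reporter transcripts from a DR5-regulated unit, measured via RT-PCR plus capillary electrophoresis, reflect endogenous RAR activity in transiently transfected human HepG2 liver cells. Exposure lasted 24 h; gain or loss of signal scored against DMSO.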

Measured: AC50

COc1c(Cl)c(Cl)c(Cl)c(Cl)c1Cl
active: [3] 27.7 µM
not listed: [18] | [19] | [20]
inactive: all other assays above

CNCCO
not listed: [19] | [20]
inactive: all other assays above

O=[N+]([O-])c1ccc(Nc2ccc(Nc3ccccc3)c(S(=O)(=O)O)c2)c([N+](=O)[O-])c1
active: [4] 100 µM | [5] 31.9 µM | [6] 147 µM | [12] 100 µM
not listed: [18] | [19] | [20]
inactive: all other assays above

CC(CCO)CCCC(C)(C)O (configuration not stated)
not listed: [19] | [20]
inactive: all other assays above

c1ccc2c(c1)c1cccc3ccc4cccc2c4c31
not listed: [10] | [20]
inactive: all other assays above

Cc1ccc(C(=O)O)o1
not listed: [14] | [19] | [20]
inactive: all other assays above

Clc1sc(Cl)c(Cl)c1Cl
not listed: [10] | [18] | [20]
inactive: all other assays above

CC(=O)O[C@]1(C(C)=O)CC[C@H]2[C@@H]3C[C@H](C)C4=CC(=O)CC[C@]4(C)[C@H]3CC[C@@]21C
active: [19] 9.49 µM
not listed: [10] | [18] | [20]
inactive: all other assays above

O=C(O)c1cccc(C(F)(F)F)c1
not listed: [10] | [18] | [20]
inactive: all other assays above

FC1(F)C(F)(F)C(F)(F)C2(F)C(F)(C1(F)F)C(F)(F)C(F)(F)C1(F)C(F)(F)C(F)(F)C(F)(F)C(F)(F)C12F (configuration not stated)
not listed: [10] | [19] | [20]
inactive: all other assays above

CC1(CO)CN(c2ccccc2)NC1=O (configuration not stated)
active: [5] 9.8 µM
not listed: [4] | [19]
inactive: all other assays above

N#Cc1ccccc1
not listed: [16] | [19] | [20]
inactive: all other assays above

C=C(C)[C@@H]1CCC2=CC(=O)C[C@@H](C)[C@]2(C)C1
active: [4] 177 µM | [6] 53.4 µM | [8] 116 µM
not listed: [10] | [20]
inactive: all other assays above

O=C1OC2(c3cc(Br)c(O)c(Br)c3Oc3c2cc(Br)c(O)c3Br)c2c(Cl)c(Cl)c(Cl)c(Cl)c21
active: [5] 15.1 µM | [12] 35 µM | [19] 18.2 µM
not listed: [10] | [16] | [20]
inactive: all other assays above

Clc1ccc(Cl)c(Cl)c1Cl
active: [5] 31.7 µM
not listed: [10] | [19] | [20]
inactive: all other assays above

CCc1ccc(C=O)cc1
not listed: [14] | [19] | [20]
inactive: all other assays above
